# According to PubChem BioAssay (NCI):
# This is part of a sample that, as a whole, favours compounds with a hit. Of some 83,000 tested, about 20% had one in any assay.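 Cell lines were cultured in 96-well plates, exposed to a single compound concentration, and assessed for percent growth 48 hours later.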 Unmarked numbers belong to inactive results. Active and inactive are the calls of the source. The calls were made as follows: active = growth percent below 10; inactive = the rest.
# Tests used:
# Assay in all cases: NCI-60 one-dose screen, 48 h (100 = growth as untreated, 0 = no growth, -100 = all killed)
# Details in all cases: 10 µM unless noted
# NCI-H23 lung = system: NCI-H23 lung
# NCI-H226 lung = system: NCI-H226 lung
# NCI-H322M lung = system: NCI-H322M lung
# HOP-62 NSCLC = system: HOP-62 NSCLC
# NCI-H460 lung = system: NCI-H460 lung
# HOP-92 NSCLC = system: HOP-92 NSCLC
# NCI-H522 lung = system: NCI-H522 lung
# A549/ATCC NSCLC = system: A549/ATCC NSCLC
# 786-0 renal = system: 786-0 renal
# COLO 205 colon = system: COLO 205 colon
# DU-145 prostate = system: DU-145 prostate
# K-562 leukemia = system: K-562 leukemia
# MALME-3M melanoma = system: MALME-3M melanoma
# MDA-MB-231 breast = system: MDA-MB-231 breast
# RXF 393 renal = system: RXF 393 renal
# SF-268 CNS = system: SF-268 CNS
# SF-295 CNS = system: SF-295 CNS
# SF-539 CNS = system: SF-539 CNS
# UACC-257 melanoma = system: UACC-257 melanoma
# M14 melanoma = system: M14 melanoma
SMILES,growth (NCI-H23 lung),growth (NCI-H226 lung),growth (NCI-H322M lung),growth (HOP-62 NSCLC) [%],growth (NCI-H460 lung),growth (HOP-92 NSCLC),growth (NCI-H522 lung),growth (A549/ATCC NSCLC),growth (786-0 renal),growth (COLO 205 colon),growth (DU-145 prostate),growth (K-562 leukemia),growth (MALME-3M melanoma),growth (MDA-MB-231 breast),growth (RXF 393 renal),growth (SF-268 CNS),growth (SF-295 CNS),growth (SF-539 CNS),growth (UACC-257 melanoma),growth (M14 melanoma)
C/C(=N/NC(N)=S)c1sc(Nc2cccc(Cl)c2)nc1C,89.4%,92%,77.9%,102,92.9%,62.6%,42.6%,92.5%,84.3%,84.9%,81.7%,68.7%,93.1%,65%,89.6%,75.1%,88.7%,83.7%,101%,88.3%
Cc1ccc(-c2nc(N3CCN(CC(=O)Nc4ccc(Cl)c(C(F)(F)F)c4)CC3)c3ccccc3n2)cc1,92.5%,90.3%,87.3%,98.6,92.7%,96.5%,81.6%,75.8%,91.1%,86.3%,105%,69%,106%,90.7%,80.5%,81.6%,104%,95.9%,94.5%,95.7%
CN1CCN(c2ccc(-c3cc4c(Nc5ccc(F)c(Cl)c5)ncnn4c3)cc2)CC1,96.2%,89%,32.9%,103,8.58% (active),76.8%,72.5%,71.4%,89.6%,37%,44.1%,0.617% (active),28.5%,91.1%,79.8%,69.2%,84.8%,50.5%,69.2%,66.7%
Cc1ccc(-c2nn(C)c(=O)c3noc(-c4ccc(C)cc4)c23)cc1,43.1%,58%,56.4%,28.1,22.7%,14.2%,9.02% (active),46.2%,29%,12.5%,35.3%,17%,73.9%,58.3%,13.6%,55.1%,41.2%,-4.12% (active),62.8%,21.6%
CC(=O)OC[C@H]1OC(Sc2sc(C(=O)c3ccc(Br)cc3)c(N)c2-c2nc3ccccc3s2)[C@H](OC(C)=O)[C@@H](OC(C)=O)[C@H]1OC(C)=O (stereo not given in full),88.4%,65.6%,91.8%,91.1,107%,98.3%,94.1%,92.2%,94.4%,108%,110%,92.2%,98.1%,80.6%,115%,93%,97.1%,95.2%,104%,96.1%
O=[N+]([O-])c1ccc(Cl)c(-c2cc(CCCCO)on2)c1,101%,93.5%,96.3%,106,109%,94.2%,93.8%,92.9%,98.6%,131%,111%,102%,102%,103%,99.2%,99.3%,111%,96.7%,117%,110%
O=C1c2ccccc2NC(n2sc3ccccc3c2=O)N1c1ccccc1 (stereo not given),99%,93.3%,91.9%,92.3,107%,95.2%,76.8%,101%,92%,115%,107%,95.5%,106%,90.6%,110%,91.7%,99.6%,94.7%,120%,102%
O=c1c2cc(F)ccc2sc2c(NCCN3CCOCC3)nc3ccccc3c12,85.1%,91.3%,77.8%,80.9,31.8%,44.6%,65.6%,69.3%,59.2%,53.2%,68.4%,0.338% (active),92%,25.9%,72.9%,68.7%,89.4%,74.7%,98.2%,46.5%
Cc1nc2cnc(N)c(C#Cc3cncc(C(=O)Nc4ccc(CN5CCN(C)CC5)c(C(F)(F)F)c4)c3)c2nc1C,-9.47% (active),3.74% (active),-5.35% (active),11.9,4.26% (active),-39% (active),4.74% (active),2.19% (active),35%,-17.5% (active),8.22% (active),7.33% (active),-40.5% (active),-12.3% (active),-68.3% (active),8% (active),36%,-23.3% (active),-25.8% (active),-55.6% (active)
S=C(c1cccs1)N1CCN(c2cccc(Cl)c2)CC1,99.2%,92.7%,122%,102,105%,81.7%,81.1%,87.6%,85.4%,107%,98.3%,93.5%,80.9%,92.5%,100%,104%,111%,99.8%,105%,99.4%
CCOC(=O)c1cn2ncnc(Oc3ccc(NC(=O)NCCN4CCN(C)CC4)c(Cl)c3)c2c1C,67.8%,82.3%,93%,87.9,99.4%,31.6%,66.6%,88.6%,81.8%,76.8%,81.2%,10.9%,28.3%,72%,35.8%,81.4%,94.8%,78.5%,-15.9% (active),-23.7% (active)
CC(C)OC(=O)Nc1ccc(-c2nc(-c3cccc(OCCN4CCOCC4)c3)c(-c3ccnc(Br)c3)[nH]2)cc1,33%,55.3%,46.5%,28.4,30%,29.8%,49.9%,40%,-33% (active),-5.63% (active),63.8%,0.869% (active),-5.36% (active),39.3%,-42.9% (active),52.2%,-65.2% (active),-0.0542% (active),33.5%,30.5%
Cc1cc(N2CCCC2)nc(N(CCCNc2ccnc3cc(Cl)ccc23)Cc2ccccn2)n1,59%,79.8%,57.1%,55.6,35.6%,17.4%,47.3%,62%,53.3%,39.1%,62.7%,11.3%,39.4%,45.2%,25.8%,62.5%,66%,9.89% (active),49.4%,-15.9% (active)
Cc1nc(/N=C(\N)NC(=O)Nc2cccc(Cl)c2)sc1C,73.2%,90.2%,92%,71,66%,89.5%,38.9%,70.1%,97.8%,67.3%,90%,17%,62%,87.9%,87.8%,89.5%,77.2%,78.3%,71.7%,50.5%
